PubChem BioAssay (EPA / NIEHS)
Values joined by “and” are separate entries in the source; they are usually repeats but may differ in a detail not shown here. Equal entries are not always repeated. Results filed as inconclusive are left out. More than one record can exist for a structure, and the calls need not agree. Active and inactive are the calls of the source. How the source made its calls, unless noted: active means hit-call score of the fitted dose curve at least 0.9, where 1 is the maximum; inconclusive means response in the unintended direction; inactive means score below 0.9.

Columns and labels:
[1] = target: human Peroxisome Proliferator-activated Receptor delta (PPARd), PPARD (gene 5467) (UniProt Q03181); assay: ATG_PPARd_TRANS: Attagene TRANS-FACTORIAL HepG2 Assay for human Peroxisome Proliferator-activated Receptor delta (PPARd) (AID 2283002)
Summary of the method: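 Cell-based TRANS reporter: HepG2, transient MRTU transfection, 24 h exposure. Readout = reporter mRNA (RT-PCR/CE, 6-FAM). Gain-of-signal fit vs DMSO control.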

[2] = read-out: Intercellular Adhesion Molecule 1 (ICAM1), ICAM1 (gene 3383); assay: BSK_3C_ICAM1: BioMAP Diversity Plus: 3C Assay for Intercellular Adhesion Molecule 1 (ICAM1) Biomarker Activity (AID 2283003; active means hit-call score of the fitted dose curve at least 0.9, where 1 is the maximum; inactive means score below 0.9); details: primary human endothelial cells (HUVEC); actives raise or lower the signal
Summary of the method: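 ELISA read-out of ICAM-1; HUVEC (primary human), 3C system, 24 h post-dosing; bidirectional fit vs DMSO baseline.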

[3] = BSK_3C_Proliferation: Cell Proliferation Assessment in the BioMAP Diversity Plus: 3C Assay (AID 2283006; active means hit-call score of the fitted dose curve at least 0.9, where 1 is the maximum; inactive means score below 0.9;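 on AC50: potency may reflect either rise or fall in cell number versus DMSO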); details: primary human endothelial cells (HUVEC)
Summary of the method: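 HUVEC, sub-confluent; 48 h chemical exposure; 10% TCA fix, 0.1% SRB stain, A560 total protein. Gain or loss of signal fitted both directions vs DMSO control.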

[4] = target: Peroxisome proliferator-activated receptor gamma (Homo sapiens) (UniProt P37231); assay: ATG_PPARg_TRANS: Attagene TRANS-FACTORIAL HepG2 Assay for human Peroxisome Proliferator-activated Receptor-gamma (PPARg) (AID 2283007)
Summary of the method: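 Endpoint reflects upward reporter mRNA change versus DMSO controls. Setup: transiently transfected HepG2, GAL4-UAS reporters driven by chimeric NR-Gal4, 24 h incubation, RT-PCR with capillary electrophoresis read-out.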

[5] = target: Nuclear receptor subfamily 1 group I member 2 (Homo sapiens) (UniProt O75469); assay: ATG_PXR_TRANS: Attagene TRANS-FACTORIAL HepG2 Assay for human Pregnane X Receptor (PXR) (AID 2283008)
Summary of the method: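 Multiplexed TRANS reporter panel in HepG2; this component tracks PXR-Gal4-driven reporter mRNA after 24 h dosing, measured by RT-PCR with capillary electrophoresis fluorescence, fitted against DMSO.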

[6] = target: human Retinoic Acid Receptor gamma (RARg), RARG (gene 5916) (UniProt P13631); assay: ATG_RARg_TRANS: Attagene TRANS-FACTORIAL HepG2 Assay for human Retinoic Acid Receptor gamma (RARg) (AID 2283009)
Summary of the method: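 Readout: reporter transcript levels via RT-PCR, 6-FAM primer-extension labelling, HpaI digestion and capillary electrophoresis. Cells: HepG2 carrying transfected RARg-GAL4 chimera plus UAS reporter set. Dosing 24 h; DMSO negative control.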

[7] = target: Retinoic acid receptor RXR-alpha (Homo sapiens) (UniProt P19793); assay: ATG_RXRa_TRANS: Attagene TRANS-FACTORIAL HepG2 Assay for human Retinoid X Receptor alpha (RXRa) (AID 2283012)
Summary of the method: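 Read-out: fluorescent reporter-transcript fragments quantified by capillary electrophoresis after RT-PCR. Transiently transfected HepG2 cells carrying GAL4-UAS reporters and NR-GAL4 chimeras were exposed to chemical for 24 h; activity scored as increase over DMSO.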

[8] = target: human Retinoid X Receptor beta (RXRb), RXRB (gene 6257) (UniProt P28702); assay: ATG_RXRb_TRANS: Attagene TRANS-FACTORIAL HepG2 Assay for human Retinoid X Receptor beta (RXRb) (AID 2283013)
Summary of the method: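 Read-out: reporter mRNA induction via RT-PCR plus capillary electrophoresis fluorescence, analysed as signal increase relative to DMSO. Cells were human HepG2, transiently transfected with GAL4-UAS reporter constructs and chimeric receptor-Gal4 fusions, dosed for 24 h.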

[9] = target: human Thyroid Receptor alpha (THRa1), THRA (gene 7067) (UniProt P10827); assay: ATG_THRa1_TRANS: Attagene TRANS-FACTORIAL HepG2 Assay for human Thyroid Receptor alpha (THRa1) (AID 2283014)
Summary of the method: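 First, HepG2 cells receive multiple GAL4-UAS reporter units and the chimeric receptor. They are then dosed for 24 h, after which RNA is reverse-transcribed, amplified, labelled, HpaI-cut and sized by capillary electrophoresis; gain relative to DMSO is scored.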

[10] = read-out: E-selectin (Homo sapiens) (UniProt P16581); assay: BSK_3C_Eselectin: BioMAP Diversity Plus: 3C Assay for Eselectin Biomarker Activity (AID 2283015; active means hit-call score of the fitted dose curve at least 0.9, where 1 is the maximum; inactive means score below 0.9); details: primary human endothelial cells (HUVEC); actives raise or lower the signal
Summary of the method: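 Human vascular endothelium from umbilical vein is exposed to test chemicals for 24 h. E-selectin levels are read by ELISA and compared with DMSO controls.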

[11] = read-out: Interleukin-1 alpha (IL1a), IL1A (gene 3552); assay: BSK_BE3C_IL1a: BioMAP Diversity Plus: BE3C Assay for Interleukin-1 alpha (IL1a) Biomarker Activity (AID 2283016; active means hit-call score of the fitted dose curve at least 0.9, where 1 is the maximum; inactive means score below 0.9); details: primary human bronchial epithelial cells; actives raise or lower the signal
Summary of the method: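 ELISA read-out of IL-1a from human lung bronchial epithelial primary cells, 24 h post-dose. Gain or loss of signal fitted relative to DMSO negative control.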

[12] = read-out: Monocyte Chemoattractant Protein-1 (MCP1), CCL2 (gene 6347); assay: BSK_3C_MCP1: BioMAP Diversity Plus: 3C Assay for Monocyte Chemoattractant Protein-1 (MCP1) Biomarker Activity (AID 2283017; active means hit-call score of the fitted dose curve at least 0.9, where 1 is the maximum; inactive means score below 0.9); details: primary human endothelial cells (HUVEC); actives raise or lower the signal
Summary of the method: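 Endothelial cells from human umbilical vein are dosed with chemical, cultured 24 h, then assayed for MCP-1 by ELISA; both increases and decreases are modelled against DMSO controls.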

[13] = read-out: Monocyte Chemoattractant Protein-1 (MCP1), CCL2 (gene 6347); assay: BSK_4H_MCP1: BioMAP Diversity Plus: 4H Assay for Monocyte Chemoattractant Protein-1 (MCP1) Biomarker Activity (AID 2283018; active means hit-call score of the fitted dose curve at least 0.9, where 1 is the maximum; inactive means score below 0.9); details: primary human endothelial cells (HUVEC); actives raise or lower the signal
Summary of the method: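 HUVEC primary cells, 24 h post-dose, MCP-1 by ELISA. Gain or loss of signal fitted bidirectionally vs DMSO baseline. Cytotoxicity: SRB stain (0.1% after 10% TCA fixation), read 560 nm, parallel cultures.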

[14] = read-out: Human Leukocyte Antigen - DR isotype (HLADR), HLA-DRA (gene 3122); assay: BSK_3C_HLADR: BioMAP Diversity Plus: 3C Assay for Human Leukocyte Antigen - DR isotype (HLADR) Biomarker Activity (AID 2283019; active means hit-call score of the fitted dose curve at least 0.9, where 1 is the maximum; inactive means score below 0.9); details: primary human endothelial cells (HUVEC); actives raise or lower the signal
Summary of the method: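 Endothelial cells from human umbilical vein are treated with test chemical; after 24 h, HLA-DR levels are measured by ELISA. Data are fitted in both directions using DMSO as the baseline.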

[15] = read-out: Interleukin-8 (IL8), CXCL8 (gene 3576); assay: BSK_3C_IL8: BioMAP Diversity Plus: 3C Assay for Interleukin-8 (IL8) Biomarker Activity (AID 2283020; active means hit-call score of the fitted dose curve at least 0.9, where 1 is the maximum; inactive means score below 0.9); details: primary human endothelial cells (HUVEC); actives raise or lower the signal
Summary of the method: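 HUVEC, 3C stimulation; 24 h compound exposure; IL-8 read by ELISA; gain or loss of signal fitted relative to DMSO control.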

[16] = read-out: Monokine induced gamma interferon (MIG), CXCL9 (gene 4283); assay: BSK_3C_MIG: BioMAP Diversity Plus: 3C Assay for Monokine induced gamma interferon (MIG) Biomarker Activity (AID 2283021; active means hit-call score of the fitted dose curve at least 0.9, where 1 is the maximum; inactive means score below 0.9;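 on AC50: MIG protein level measured by immunoassay in the treated endothelial cultures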); details: primary human endothelial cells (HUVEC); actives raise or lower the signal
Summary of the method: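 HUVEC, 3C system; 24 h chemical exposure; MIG by ELISA; bidirectional fit vs DMSO baseline.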

[17] = target: human Vitamin D Receptor (VDR), VDR (gene 7421) (UniProt P11473); assay: ATG_VDR_TRANS: Attagene TRANS-FACTORIAL HepG2 Assay for human Vitamin D Receptor (VDR) (AID 2283022)
Summary of the method: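 Fluorescence of labelled reporter cDNA fragments, resolved by capillary electrophoresis, gives mRNA induction after 24 h treatment of HepG2 cells carrying transfected Gal4-fusion reporter units. Activity is fitted in the positive direction with DMSO as baseline.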

[18] = BSK_3C_SRB: Viability Assessment in the BioMAP Diversity Plus: 3C Assay (AID 2283023; active means hit-call score of the fitted dose curve at least 0.9, where 1 is the maximum; inactive means score below 0.9;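 further: cells read 24 h after compound dosing; fitted both ways against DMSO so a hit may be signal rise or drop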); details: primary human endothelial cells (HUVEC)
Summary of the method: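 Cells were dosed with chemical, cultured 24 h, fixed with 10% TCA, stained with 0.1% SRB and read at 560 nm. Human umbilical vein endothelium was used; DMSO served as negative control and baseline.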

[19] = target: human RAR-related Orphan Receptor beta (RORb), RORB (gene 6096) (UniProt Q92753); assay: ATG_RORb_TRANS: Attagene TRANS-FACTORIAL HepG2 Assay for human RAR-related Orphan Receptor beta (RORb) (AID 2283010)
Summary of the method: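 HepG2, transient MRTU transfection (GAL4-UAS reporters, exogenous NR-Gal4 chimeras); 24 h compound exposure; total RNA → RT-PCR → 6-FAM primer extension → HpaI digest → CE fluorescence. Positive direction vs DMSO baseline.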

[20] = target: human RAR-related Orphan Receptor gamma (RORg), RORC (gene 6097) (UniProt P51449); assay: ATG_RORg_TRANS: Attagene TRANS-FACTORIAL HepG2 Assay for human RAR-related Orphan Receptor gamma (RORg) (AID 2283011)
Summary of the method: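 Activity is scored as increase in GAL4-UAS reporter mRNA over DMSO, detected by fluorescent RT-PCR and capillary electrophoresis in HepG2 cells transiently expressing a RORg-Gal4 chimera, 24 h after dosing.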

Measured: AC50

human RAR-related Orphan Receptor gamma (RORg), RORC (gene 6097), sequence (P51449 whole entry, looked up, the tested form may be a part): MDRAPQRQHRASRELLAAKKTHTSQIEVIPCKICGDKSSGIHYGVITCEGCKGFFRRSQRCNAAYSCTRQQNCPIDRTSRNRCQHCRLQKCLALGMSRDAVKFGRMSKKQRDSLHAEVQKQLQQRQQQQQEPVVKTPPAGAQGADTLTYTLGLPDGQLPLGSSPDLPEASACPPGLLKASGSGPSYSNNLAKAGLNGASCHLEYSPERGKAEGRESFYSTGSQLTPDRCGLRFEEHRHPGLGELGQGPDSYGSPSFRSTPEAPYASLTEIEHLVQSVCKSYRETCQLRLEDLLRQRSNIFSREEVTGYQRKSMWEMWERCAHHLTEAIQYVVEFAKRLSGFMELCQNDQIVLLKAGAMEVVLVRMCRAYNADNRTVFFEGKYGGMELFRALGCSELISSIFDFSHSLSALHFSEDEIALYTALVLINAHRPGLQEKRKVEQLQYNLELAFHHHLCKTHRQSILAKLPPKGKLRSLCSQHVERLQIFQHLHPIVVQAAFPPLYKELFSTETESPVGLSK
human Retinoic Acid Receptor gamma (RARg), RARG (gene 5916), sequence (P13631 whole entry, looked up, the tested form may be a part): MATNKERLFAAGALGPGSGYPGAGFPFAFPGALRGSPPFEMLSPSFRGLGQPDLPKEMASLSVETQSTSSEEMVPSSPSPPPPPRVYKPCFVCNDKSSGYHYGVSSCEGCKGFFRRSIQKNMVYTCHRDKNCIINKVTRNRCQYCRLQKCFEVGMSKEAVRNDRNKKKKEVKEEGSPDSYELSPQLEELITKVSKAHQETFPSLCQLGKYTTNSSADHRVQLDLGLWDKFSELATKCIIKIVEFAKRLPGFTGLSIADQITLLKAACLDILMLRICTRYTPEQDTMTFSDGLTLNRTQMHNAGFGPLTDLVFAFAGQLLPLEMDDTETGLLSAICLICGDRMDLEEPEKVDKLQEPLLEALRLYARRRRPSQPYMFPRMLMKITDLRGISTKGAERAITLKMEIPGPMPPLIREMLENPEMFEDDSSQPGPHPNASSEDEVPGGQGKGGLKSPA
human Vitamin D Receptor (VDR), VDR (gene 7421), sequence (P11473 whole entry, looked up, the tested form may be a part): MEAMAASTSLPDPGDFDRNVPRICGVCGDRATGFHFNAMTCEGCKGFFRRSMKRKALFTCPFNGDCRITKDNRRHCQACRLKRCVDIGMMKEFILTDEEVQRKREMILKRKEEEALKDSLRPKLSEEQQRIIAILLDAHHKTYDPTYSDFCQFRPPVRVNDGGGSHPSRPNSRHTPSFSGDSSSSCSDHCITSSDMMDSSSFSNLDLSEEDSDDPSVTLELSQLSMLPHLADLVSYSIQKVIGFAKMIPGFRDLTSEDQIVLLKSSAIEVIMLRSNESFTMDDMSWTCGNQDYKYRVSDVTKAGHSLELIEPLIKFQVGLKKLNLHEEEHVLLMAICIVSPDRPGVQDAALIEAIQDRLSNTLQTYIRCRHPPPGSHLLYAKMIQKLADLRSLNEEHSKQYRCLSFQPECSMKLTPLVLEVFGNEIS
human Thyroid Receptor alpha (THRa1), THRA (gene 7067), sequence (P10827 whole entry, looked up, the tested form may be a part): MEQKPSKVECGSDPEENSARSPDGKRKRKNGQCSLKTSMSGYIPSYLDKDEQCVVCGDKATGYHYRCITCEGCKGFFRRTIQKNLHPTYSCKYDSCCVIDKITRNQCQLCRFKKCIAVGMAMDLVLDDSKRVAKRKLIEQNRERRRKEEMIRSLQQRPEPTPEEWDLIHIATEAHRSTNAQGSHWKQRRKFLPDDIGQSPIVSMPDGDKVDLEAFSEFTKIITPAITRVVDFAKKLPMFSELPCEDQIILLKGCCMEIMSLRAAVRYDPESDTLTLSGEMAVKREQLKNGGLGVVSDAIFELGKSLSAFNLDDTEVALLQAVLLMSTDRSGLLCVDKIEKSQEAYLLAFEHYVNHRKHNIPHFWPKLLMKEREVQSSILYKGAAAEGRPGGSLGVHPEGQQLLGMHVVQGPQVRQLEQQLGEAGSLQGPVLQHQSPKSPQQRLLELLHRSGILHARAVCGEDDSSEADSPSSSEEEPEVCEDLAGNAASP
human Peroxisome Proliferator-activated Receptor delta (PPARd), PPARD (gene 5467), sequence (Q03181 whole entry, looked up): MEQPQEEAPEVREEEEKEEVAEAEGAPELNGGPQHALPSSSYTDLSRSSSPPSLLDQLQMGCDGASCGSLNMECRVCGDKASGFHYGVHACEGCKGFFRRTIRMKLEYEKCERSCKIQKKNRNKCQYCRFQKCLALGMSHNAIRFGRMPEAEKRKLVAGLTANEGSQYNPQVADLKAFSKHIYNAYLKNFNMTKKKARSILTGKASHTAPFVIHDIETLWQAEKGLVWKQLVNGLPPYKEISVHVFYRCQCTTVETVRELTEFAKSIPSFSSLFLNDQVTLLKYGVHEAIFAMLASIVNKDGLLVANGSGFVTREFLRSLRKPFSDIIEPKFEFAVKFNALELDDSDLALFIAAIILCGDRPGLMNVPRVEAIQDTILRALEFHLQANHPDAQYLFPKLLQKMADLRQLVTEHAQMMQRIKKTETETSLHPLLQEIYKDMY
Peroxisome proliferator-activated receptor gamma (Homo sapiens), sequence (P37231 whole entry, looked up, the tested form may be a part): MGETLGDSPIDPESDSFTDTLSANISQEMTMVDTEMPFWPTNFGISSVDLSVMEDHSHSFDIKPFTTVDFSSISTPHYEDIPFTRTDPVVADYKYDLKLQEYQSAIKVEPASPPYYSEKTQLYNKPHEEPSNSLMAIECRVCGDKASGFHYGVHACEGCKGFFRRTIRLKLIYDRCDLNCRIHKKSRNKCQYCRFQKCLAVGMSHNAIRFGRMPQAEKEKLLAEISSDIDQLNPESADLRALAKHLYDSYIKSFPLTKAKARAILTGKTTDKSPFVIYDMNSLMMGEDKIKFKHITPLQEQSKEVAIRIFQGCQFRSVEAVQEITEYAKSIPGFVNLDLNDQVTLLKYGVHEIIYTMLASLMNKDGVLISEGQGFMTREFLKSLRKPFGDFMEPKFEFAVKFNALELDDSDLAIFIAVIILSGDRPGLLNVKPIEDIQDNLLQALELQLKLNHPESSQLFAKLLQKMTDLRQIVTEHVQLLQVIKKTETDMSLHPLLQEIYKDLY
E-selectin (Homo sapiens), sequence (P16581 whole entry, looked up): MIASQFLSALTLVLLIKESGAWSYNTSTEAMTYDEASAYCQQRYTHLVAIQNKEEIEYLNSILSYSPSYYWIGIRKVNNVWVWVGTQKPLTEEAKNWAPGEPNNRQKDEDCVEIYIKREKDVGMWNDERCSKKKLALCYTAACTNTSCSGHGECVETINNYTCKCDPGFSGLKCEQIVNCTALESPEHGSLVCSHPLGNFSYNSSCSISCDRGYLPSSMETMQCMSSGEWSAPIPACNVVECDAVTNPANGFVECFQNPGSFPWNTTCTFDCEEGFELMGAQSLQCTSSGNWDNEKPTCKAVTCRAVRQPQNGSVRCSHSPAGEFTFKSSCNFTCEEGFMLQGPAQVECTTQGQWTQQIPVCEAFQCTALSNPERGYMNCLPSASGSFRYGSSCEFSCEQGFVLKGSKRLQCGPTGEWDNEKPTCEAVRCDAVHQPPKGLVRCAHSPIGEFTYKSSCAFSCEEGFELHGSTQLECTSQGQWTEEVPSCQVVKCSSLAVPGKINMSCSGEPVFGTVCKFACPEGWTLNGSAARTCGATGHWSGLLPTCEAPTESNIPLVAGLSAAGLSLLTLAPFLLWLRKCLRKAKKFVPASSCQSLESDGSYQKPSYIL
Nuclear receptor subfamily 1 group I member 2 (Homo sapiens), sequence (O75469 whole entry, looked up, the tested form may be a part): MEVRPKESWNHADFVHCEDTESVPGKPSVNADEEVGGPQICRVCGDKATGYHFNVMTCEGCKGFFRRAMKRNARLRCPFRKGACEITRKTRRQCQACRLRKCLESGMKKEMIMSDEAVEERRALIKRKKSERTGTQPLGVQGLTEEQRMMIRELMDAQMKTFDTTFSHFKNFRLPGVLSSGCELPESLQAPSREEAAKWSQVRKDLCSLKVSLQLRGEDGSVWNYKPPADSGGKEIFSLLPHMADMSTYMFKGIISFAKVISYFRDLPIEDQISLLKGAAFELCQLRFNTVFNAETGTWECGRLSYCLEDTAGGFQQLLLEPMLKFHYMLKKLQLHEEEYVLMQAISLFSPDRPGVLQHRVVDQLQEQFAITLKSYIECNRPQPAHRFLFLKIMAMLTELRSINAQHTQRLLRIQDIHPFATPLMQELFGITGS
human Retinoid X Receptor beta (RXRb), RXRB (gene 6257), sequence (P28702 whole entry, looked up, the tested form may be a part): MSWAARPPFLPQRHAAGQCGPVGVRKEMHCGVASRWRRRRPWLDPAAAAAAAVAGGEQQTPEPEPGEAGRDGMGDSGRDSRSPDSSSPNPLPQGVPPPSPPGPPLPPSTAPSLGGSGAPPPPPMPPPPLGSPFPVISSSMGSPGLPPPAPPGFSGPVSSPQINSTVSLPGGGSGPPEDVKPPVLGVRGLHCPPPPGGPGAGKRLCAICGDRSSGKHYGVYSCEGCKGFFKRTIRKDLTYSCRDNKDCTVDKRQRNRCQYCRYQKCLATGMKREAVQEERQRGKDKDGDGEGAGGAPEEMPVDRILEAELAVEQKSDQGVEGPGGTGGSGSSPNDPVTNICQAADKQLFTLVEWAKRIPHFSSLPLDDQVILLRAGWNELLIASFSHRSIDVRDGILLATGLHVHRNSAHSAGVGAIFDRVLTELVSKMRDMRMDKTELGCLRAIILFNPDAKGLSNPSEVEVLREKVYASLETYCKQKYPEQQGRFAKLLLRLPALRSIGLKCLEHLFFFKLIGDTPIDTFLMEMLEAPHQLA
human RAR-related Orphan Receptor beta (RORb), RORB (gene 6096), sequence (Q92753 whole entry, looked up, the tested form may be a part): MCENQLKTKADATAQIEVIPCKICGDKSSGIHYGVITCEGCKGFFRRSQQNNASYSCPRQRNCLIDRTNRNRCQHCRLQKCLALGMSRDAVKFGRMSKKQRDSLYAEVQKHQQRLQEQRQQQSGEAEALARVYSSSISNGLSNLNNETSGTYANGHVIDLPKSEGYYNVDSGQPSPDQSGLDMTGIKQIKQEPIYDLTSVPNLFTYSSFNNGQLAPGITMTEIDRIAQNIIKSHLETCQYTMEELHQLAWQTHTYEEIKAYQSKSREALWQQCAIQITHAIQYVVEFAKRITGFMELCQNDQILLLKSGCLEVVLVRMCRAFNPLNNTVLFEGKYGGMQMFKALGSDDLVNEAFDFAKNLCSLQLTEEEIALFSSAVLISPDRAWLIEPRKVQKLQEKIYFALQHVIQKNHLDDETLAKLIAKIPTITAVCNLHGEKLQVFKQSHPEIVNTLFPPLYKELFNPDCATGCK

CCCN(CCC)c1c([N+](=O)[O-])cc(C(C)C)cc1[N+](=O)[O-]
active: [3] 20 µM | [5] 1.49 µM | [8] 17.9 µM | [12] 32 µM | [13] 20 µM | [14] 28.5 µM | [15] 31.2 µM | [18] 28.9 µM
not listed: [19] | [20]
inactive: all other assays above

CCCCN(CCCC)SN(C)C(=O)Oc1cccc2c1OC(C)(C)C2
active: [2] 29.8 µM | [3] 19.8 µM | [4] 12.3 µM | [5] 16 µM | [8] 68.3 µM | [10] 22.9 µM | [12] 30.6 µM | [13] 26 µM | [14] 29.8 µM | [15] 36.4 µM | [18] 29.5 µM
inactive: [1] | [7] | [11] | [16]

OCC(F)(F)OC(F)(F)C(F)(F)OC(F)(F)C(F)(F)OC(F)(F)F
inactive: [1] | [4] | [6] | [19] | [20] | [7] | [8] | [9] | [11] | [13] | [17]
active: [2] 30 µM | [3] 15.5 µM and 26.1 µM | [8] 32.2 µM | [10] 46.3 µM and 55.2 µM | [12] 45.4 µM and 14.5 µM | [13] 45.4 µM | [14] 31.5 µM and 49.7 µM | [15] 40.7 µM and 42.9 µM | [16] 38.9 µM and 48.5 µM | [18] 25.7 µM and 49.8 µM

CCCCCCCc1ccc(O)cc1
inactive: [1] | [4] | [5] | [6] | [19] | [20] | [7] | [8] | [9] | [17]
active: [2] 37.3 µM | [3] 14.3 µM | [4] 24.3 µM | [5] 11.1 µM | [8] 11.1 µM and 48.7 µM | [10] 35.2 µM | [11] 35.7 µM | [12] 37.6 µM | [13] 29.1 µM | [14] 25.3 µM | [15] 38.1 µM | [16] 38.4 µM | [18] 39.2 µM

O=C(O)C(Cl)Cl
not listed: [5] | [6] | [8] | [17] | [19]
inactive: all other assays above
